Results on 58 compounds are retold here after PubChem BioAssay AID743279 (National Center for Advancing Translational Sciences (NCATS), 2014).

SMILES strings stand for the structures. Hit rate of the full screen: of about 360,000 compounds, about 17,000 (4.7%) were called active. Not shown: some 5% with an inconclusive outcome. For the sample, actives were picked, then their nearest neighbours and some compounds at random. A number with no mark means an inactive call. Rule as the data show it: active = activity change below about -50%; inconclusive = mostly about -30% to -49%; inactive = weaker than that.
% is scaled to controls: 0 for no effect and ±100 for the full control effect.

The nature of the assay: qHTS for Inhibitors of Inflammasome Signaling: IL-1-beta AlphaLISA Primary Screen. Particulars: THP-1 LPS/ATP IL-1B secretion, 16 h; at 57.5 µM, stronger effect = lower value. Summed up:
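THP-1 cells pretreated 1 hr with compounds (up to 57.5 uM final), then stimulated with LPS (250 ng/mL final) plus ATP (1.25 mM final); secreted IL-1B measured by AlphaLISA after 16 hr, decreased signal indicating inhibition.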
As to `CN(C)CCCOc1ccc(-c2ccc3nccn3c2)cn1`, the activity change is -5.3%.
Consider `C/C(=N\NC(=O)c1ccccc1F)c1ccccn1`, for which the activity change is -100% (active).
With `CCCCCCNC(=O)O[C@]12C[C@@H](C(=O)OC)[C@@H](C(=O)OC)C[C@@]1(O)CN(S(=O)(=O)c1ccc(C)cc1)C2` the figure was 11.6%; with `O=C(NCc1cccc(C(F)(F)F)c1)c1cccc(S(=O)(=O)N2CCN(Cc3ccccc3)CC2)c1`, 0%.
With `Cc1cccc(C(=O)OCC(=O)Nc2sccc2C(N)=O)c1C` the figure was -7.19%; with `COCCn1cnc2c1c(=O)n(CC(=O)NN)c(=O)n2Cc1ccccc1`, 0.195%; with `CC(Nc1nc(N2CCCC2)nc2ccccc12)c1ccccc1` (stereo not drawn), -80.2% (active).
With `O=C(C(Cc1ccccc1)n1cccc1)N1CCN(C2CCCCC2)CC1` (stereo not drawn) the figure was 8.33%.
Take `CCC1Nc2ncnc(N3CCN(c4ccccc4)CC3)c2N(Cc2ccc(Cl)cc2)C1=O` (stereo not drawn): the activity change was -19.1%.
With `Cc1ccc(NC(=O)c2cc([N+](=O)[O-])ccc2Cl)c(O)c1` the figure was -76% (active); with `CCOC(=O)C(C)n1cnc2scc(-c3ccc(C)c(C)c3)c2c1=O` (stereo not drawn), -7.25%; with `O=C1NC[C@H](CCCCN2C[C@H](Cc3ccc(O)cc3)N(CC3CCCCC3)C(=O)C2=O)N(CCc2ccccc2)C1=O`, 4.81%.
Take `OCCN1CCN(c2ncnc3c2ncn3[C@H]2CN(Cc3ccco3)C[C@@H](CO)O2)CC1`: the activity change was 10%.
The result for `O=C1C=C(c2ccc(Cl)cc2)C(=O)N1Nc1ccccc1` reads -76.1% (active); that for `CSCCC(NC(=O)c1ccc(Cl)cc1Cl)C(=O)NNC(=O)c1csc(N2CCOCC2)n1` (stereo not drawn), -2.31%.
With `COc1ccc(/C=C2/CCCc3ccccc3C2=O)cc1` the figure was 0%; with `CCC(C)NC(=O)c1ccc(N2CCC3(CC2)OCCO3)c([N+](=O)[O-])c1` (stereo not drawn), 0.859%.
With `O=C(NCc1ccco1)c1ccc([N+](=O)[O-])cc1Cl` the figure was 15.3%.
On to `CO/N=C(\N)c1ccc([N+](=O)[O-])cc1`, for which the activity change was -10.8%.
`CCn1cc(CN2CCC(C(=O)Nc3cccc(-c4cccc(Cl)c4)c3)CC2)cn1`: the activity change was -79.5% (active).
In the case of `Cc1ccccc1C(CC(=O)c1cccs1)C(C#N)C#N` (stereo not drawn), the activity change was -107% (active).
With `CC(Oc1ccc(F)cc1)C(=O)Nc1cc(S(=O)(=O)N2CCOCC2)ccc1N1CCN(C)CC1` (stereo not drawn) the figure was -9.51%; with `CC(C)(C)N1CC(c2nc3ccccc3n2Cc2ccc(F)cc2)CC1=O` (stereo not drawn), -16.1%; with `Cc1cccc[n+]1CC(=O)c1ccccc1`, 22.7%.
With `O=C(COC(=O)/C=C/c1ccc(Br)o1)Nc1cccc(S(=O)(=O)N2CCOCC2)c1` the figure was 13.8%; with `N#C/C(=C/c1cccc([N+](=O)[O-])c1)c1nnc2n1CCCCC2`, -112% (active).
The result for `Cc1ccc(S(=O)(=O)N(C)c2nc3ccccc3n3c(C(C)C)nnc23)cc1` reads 9.42%.
Take `Cc1ccc(-c2ccc(/C=N/NC(=O)CN3CCOCC3)o2)cc1[N+](=O)[O-]`: the activity change was -11%.
With `Cc1cc(C(=O)COc2ccc(Br)cc2F)c(C)n1C1CC1` the figure was -54.4% (active).
The result for `COC(=O)C[C@@H]1C=C[C@@H](NC(=O)c2cccnc2)[C@@H](CO)O1` reads 2.57%.
With `CN(c1ccccc1)S(=O)(=O)c1ccc(C(=O)NCc2cccnc2)cc1` the figure was 12%; with `CC(O)(c1cccc(F)c1)c1nc(-c2ccc3c(c2)OCO3)cs1` (stereo not drawn), 16%; with `O=C(/C=C/c1ccc(Cl)cc1Cl)NCc1ccco1`, -10.5%.
As to `COC(=O)COc1ccc2c(c1C)O/C(=C\c1ccco1)C2=O`, the activity change is -8.17%.
With `Cc1ccc(S(=O)(=O)N[C@H](CO)C(C)C)cc1` the figure was -19.8%; with `c1ccc2c(c1)nnn2-c1ccncc1`, -56.6% (active); with `CSc1ncc(Sc2ccccc2)c(C(=O)O)n1`, 5.96%.
The result for `Cn1c(SCC(=O)c2ccccc2)ncc(C(=O)Nc2ccc(F)cc2)c1=O` reads -2.98%.
The result for `COc1cccc(NC(=O)CCc2nnc3ccc(N4CCC(C)CC4)nn23)c1` reads -6.48%; that for `CN1OC[C@@H]2CN(C(=O)c3cccnc3)[C@H](c3ccc(N4CCCCC4)cc3)C[C@@H]21`, 3.15%; that for `CCOC(=O)N1CCN(C(c2ccnc3ccccc23)c2nnnn2-c2c(C)cccc2C)CC1` (stereo not drawn), -14.1%.
Regarding `CC/C(=C\c1ccc(Cl)cc1)c1ccncc1`, the activity change was 3.7%.
In the case of `COc1cccc(CC2(CO)CCCN(Cc3ccc(OC(F)F)cc3)C2)c1` (stereo not drawn), the activity change was -9.05%.
As for `Cc1cccc(NC(=O)C(C)SCc2ccccc2)c1` (stereo not drawn), the activity change was 58.8%.
The result for `O=C(COC(=O)c1ccc([N+](=O)[O-])cc1Cl)NC(=O)c1ccccc1` reads 0.699%; that for `COc1cc(CCN=Cc2ccccc2O)c([N+](=O)[O-])cc1OC`, 13.4%; that for `Cc1ccc(C(=O)Nc2nc(N)n(-c3ccccc3)n2)cc1`, -8.07%.
The result for `CCOC(=O)C1(CCOc2ccccc2)CCN(Cc2cc(OC)c(O)cc2Cl)CC1` reads -22.4%; that for `COc1ccc(CC2(CO)CCN(Cc3cnn(C)c3)CC2)cc1`, 12.5%; that for `Cn1c(-c2ccco2)nc2cc3ccccc3cc21`, -69.2% (active).
On to `CCCc1c(-c2ccccc2F)ncn1Cc1ccccc1OC`, for which the activity change is -24.5%.
The result for `CC1C=CCC2C(=O)N(c3cccc(C(=O)N4CCCCCC4)c3)C(=O)C12` (stereo not drawn) reads 23.7%.
With `Cc1cccc(NC(=O)c2sc3nc(N4CCOCC4)c4c(c3c2N)CCCC4)c1` the figure was 11.3%.
Consider `Cc1noc(C)c1C(=O)N1CCC1(C)C(=O)NS(=O)(=O)c1ccc(C#N)cc1` (stereo not drawn), for which the activity change is -5.56%.
The result for `Fc1cccc(Cc2c(-c3cccc(Cl)c3)nc3ccc(Br)cn23)c1` reads 88.1%.
As to `CSc1ncc(Cl)c(C(=O)Nc2cc(C)ccc2C)n1`, the activity change was 25.6%.
As to `COc1ccc(NC(=O)c2cc(=O)[nH]c3ccccc23)cc1S(=O)(=O)N1CCOCC1`, the activity change is -13.1%.
The result for `CCn1c(SCC(=O)Nc2ccc(Br)cc2)nc2sc3c(c2c1=O)CCN(C)C3` reads -54.3% (active).
